Experiments:
[1] = tested on: PIK3CB; conditions: Compound Concentration (nM):1000
[2] = tested on: PIK3CD; conditions: Compound Concentration (nM):1000
[3] = tested on: PIK3CG; conditions: Compound Concentration (nM):1000
[4] = tested on: T1, PIK4CB; conditions: Compound Concentration (nM):1000
T1 construct: gene PI4KB

[5] = tested on: PIKFYVE; conditions: Compound Concentration (nM):1000
[6] = tested on: PIM1; conditions: Compound Concentration (nM):1000
[7] = tested on: PIM2; conditions: Compound Concentration (nM):1000
[8] = tested on: PIM3; conditions: Compound Concentration (nM):1000
[9] = tested on: PIP5K1A; conditions: Compound Concentration (nM):1000
[10] = tested on: PIP5K1C; conditions: Compound Concentration (nM):1000
[11] = tested on: T2, PIP5K2B; conditions: Compound Concentration (nM):1000
T2 construct: gene PIP4K2B

[12] = tested on: T3, PIP5K2C; conditions: Compound Concentration (nM):1000
T3 construct: gene PIP4K2C

[13] = tested on: T4, PKAC-alpha; conditions: Compound Concentration (nM):1000
T4 construct: gene PRKACA

[14] = tested on: T5, PKAC-beta; conditions: Compound Concentration (nM):1000
T5 construct: gene PRKACB

[15] = tested on: PKMYT1; conditions: Compound Concentration (nM):1000
[16] = tested on: PKN1; conditions: Compound Concentration (nM):1000
[17] = tested on: PKN2; conditions: Compound Concentration (nM):1000
[18] = tested on: PKNB(M.tuberculosis); conditions: 1 µM
[19] = tested on: PLK1; conditions: Compound Concentration (nM):1000
[20] = tested on: PLK2; conditions: Compound Concentration (nM):1000
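Further: KINOMEscan scanMAX binding as percent activity remaining versus control; lower means stronger binding.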

Row | SMILES | Percent Control [1] | Percent Control [2] | Percent Control [3] | Percent Control [4] | Percent Control [5] | Percent Control [6] | Percent Control [7] | Percent Control [8] | Percent Control [9] | Percent Control [10] | Percent Control [11] | Percent Control [12] | Percent Control [13] | Percent Control [14] | Percent Control [15] | Percent Control [16] | Percent Control [17] | Percent Control [18] | Percent Control [19] | Percent Control [20]
1 | COc1cccc(-c2c[nH]c3c(N/N=C/c4ccncc4)ncnc23)c1 [GW814408X] | 100% | 92% | 88% | 100% | 1.1% | 82% | 100% | 75% | 71% | 28% | 100% | 9.1% | 100% | 100% | 100% | 100% | 100% | 99% | 95% | 100%
2 | C[C@@H](Oc1cc(-n2cnc3ccc(OC4CCN(C)CC4)cc32)sc1C(N)=O)c1ccccc1Cl [GSK579289A] | 20% | 27% | 11% | 100% | 15% | 19% | 100% | 29% | 21% | 72% | 52% | 75% | 100% | 100% | 81% | 72% | 57% | 35% | – | 13%
3 | Cl.O=C(Nc1ccc(Oc2ccc3[nH]c(NC(=O)c4ccccc4)nc3c2)cc1)Nc1cc(C(F)(F)F)ccc1F [GW709042A] | 100% | 76% | 100% | 100% | 100% | 100% | 100% | 100% | 100% | 98% | 100% | 97% | 100% | 100% | 100% | 100% | 60% | 88% | 100% | 98%
4 | Cl.O=C(O[C@H]1CN[C@H](C#Cc2cc3ncnc(Nc4ccc5c(cnn5Cc5ccccc5)c4)c3s2)C1)N1CCOCC1 [GSK200398A] | 100% | 100% | 100% | 100% | 100% | 100% | 100% | 100% | 100% | 99% | 100% | 98% | 100% | 93% | 96% | 88% | 69% | 91% | 76% | 92%
5 | NS(=O)(=O)c1ccc(N/N=C2\C(=O)Nc3ccc(C(=O)NCc4ccncc4)cc32)cc1 [GW300657X] | 81% | 77% | 100% | 83% | 84% | 100% | 100% | 100% | 100% | 51% | 100% | 51% | 100% | 100% | 83% | 100% | 81% | 100% | 74% | 90%
6 | CC1=C(C(=O)Nc2ccc3[nH]ncc3c2)C(c2ccc3ccccc3c2)CC(=O)N1 (centres unmarked) [GSK270822A] | 70% | 100% | 97% | 73% | 83% | 91% | 100% | 92% | 95% | 99% | 100% | 83% | 64% | 68% | 90% | 45% | 76% | 87% | 73% | 100%
7 | CCc1ccc(Oc2nccc(-c3c(-c4ccc(F)cc4)ncn3C3CCNCC3)n2)cc1 [SB-242719] | 99% | 72% | 95% | 100% | 100% | 100% | 100% | 100% | 87% | 100% | 100% | 100% | 36% | 31% | 89% | 94% | 91% | 81% | 98% | 77%
8 | COc1ccccc1-c1cc(/C=C2\C(=O)Nc3ncc(Br)cc32)cc(Br)c1O [GW442130X] | 80% | 64% | 65% | 68% | 30% | 100% | 96% | 100% | 86% | 100% | 100% | 100% | 95% | 100% | 100% | 100% | 36% | 74% | 95% | 100%
9 | CCS(=O)(=O)c1ccc(OC)c(Nc2ncc(-c3cccc(F)c3)o2)c1 [GW621970X] | 100% | 100% | 100% | 100% | 100% | 100% | 100% | 100% | 99% | 28% | 99% | 3.8% | 100% | 100% | 100% | 100% | 68% | 100% | 96% | 93%
10 | COc1cc2ncn(-c3cc(O[C@H](C)c4ccccc4Cl)c(C(N)=O)s3)c2cc1OC [GSK237701A] | 31% | 28% | 12% | 67% | 74% | 88% | 100% | 66% | 0% | 9.9% | 15% | 20% | 100% | 96% | 100% | 100% | 83% | 62% | – | 1.8%
11 | COc1cc(/C=N/Nc2ncnc3[nH]ncc23)ccc1O [GW578748X] | 54% | 100% | 24% | 5% | 28% | 83% | 100% | 53% | 78% | 0% | 74% | 24% | 100% | 100% | 100% | 100% | 100% | 50% | 84% | 31%
12 | COc1ccc2c(-c3ccnc(Nc4cccc(OC(F)(F)F)c4)n3)cnn2n1 [GW810372X] | 100% | 69% | 85% | 72% | 69% | 100% | 100% | 100% | 77% | 66% | 100% | 32% | 100% | 100% | 100% | 100% | 76% | 82% | 91% | 100%
13 | COc1cccc(-n2ncc3c(N/N=C/c4ccncc4)ncnc32)c1 [GW784752X] | 94% | 100% | 54% | 90% | 18% | 100% | 100% | 100% | 86% | 79% | 91% | 19% | 100% | 99% | 100% | 100% | 100% | 100% | 88% | 94%
14 | Nc1ncnc2occ(-c3ccc(NC(=O)Nc4cc(C(F)(F)F)ccc4F)cc3)c12 [GW770249X] | 100% | 100% | 100% | 100% | 95% | 100% | 100% | 100% | 100% | 90% | 100% | 77% | 100% | 100% | 100% | 100% | 90% | 100% | 100% | 1.9%
15 | CC1=C(C(=O)Nc2ccc3[nH]ncc3c2)C(c2ccc(Cl)c(Cl)c2)CC(=O)N1 (centres unmarked) [GSK299115A] | 75% | 100% | 93% | 80% | 100% | 83% | 100% | 91% | 86% | 100% | 99% | 82% | 81% | 63% | 77% | 39% | 65% | 85% | 70% | 100%
16 | COc1cc2ncnc(Nc3ccc4c(cnn4Cc4ccccc4)c3)c2cc1OC.Cl [GW282449A] | 100% | 100% | 100% | 100% | 93% | 100% | 100% | 100% | 100% | 76% | 100% | 73% | 100% | 37% | 100% | 100% | 100% | 100% | 91% | 100%
17 | COC(=O)Nc1nc2ccc(Oc3ccc(NC(=O)Nc4cc(C(F)(F)F)ccc4F)cc3)cc2s1.Cl [GW693917A] | 100% | 76% | 100% | 95% | 100% | 100% | 100% | 100% | 100% | 100% | 100% | 96% | 100% | 95% | 95% | 82% | 57% | 70% | 67% | 96%
18 | NS(=O)(=O)c1ccc(N/N=C2\C(=O)Nc3ccc(Cl)cc32)cc1 [GW280670X] | 100% | 94% | 100% | 100% | 94% | 100% | 100% | 100% | 100% | 80% | 98% | 81% | 100% | 100% | 100% | 100% | 97% | 100% | 100% | 100%
19 | C/C(Nc1ccc(S(N)(=O)=O)cc1)=C1/C(=O)Nc2ccccc21 [GW335962X] | 100% | 95% | 100% | 100% | 100% | 91% | 95% | 89% | 96% | 84% | 100% | 93% | 100% | 87% | 91% | 83% | 74% | 83% | 90% | 87%
20 | CC(C)COC(=O)c1ccc2c(c1)/C(=C/Nc1ccc(S(N)(=O)=O)cc1)C(=O)N2 [GW416981X] | 100% | 95% | 100% | 100% | 100% | 81% | 100% | 40% | 33% | 89% | 100% | 65% | 100% | 100% | 100% | 100% | 71% | 86% | 100% | 59%
